Counter-ions that a name gives are not always drawn.
What was measured:
Conditions in all cases: 10 µM; exposure time 6 h
[1] = system: Danio rerio larvae (5 dpf); assay: difference in excitability vs DMSO (percentage points); higher = more excitable than DMSO
How it was run: (§1)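 Library compounds were tested at 10 µM final in 100 µL egg water on wild-type 5 dpf zebrafish larvae in 96-well plates for 6 h, with 48 larvae per compound. After 3 h, plates at 28.5 ℃ were imaged every 6 s during a 3-h run of moving lines and 100 ms, 400Hz tones. Behaviours were quantified by Z-LaP Tracker and reported as the compound mean less the vehicle control mean, in percentage points.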

[2] = system: Danio rerio larvae (5 dpf); assay: difference in startle response vs DMSO (percentage points); higher = stronger startle than DMSO
How it was run: as §1

[3] = system: Danio rerio larvae (5 dpf); assay: difference in activity during first hour vs DMSO (percentage points); higher = more activity than DMSO
How it was run: as §1

[4] = system: Danio rerio larvae (5 dpf); assay: difference in habituation to acoustic stimuli vs DMSO (percentage points); higher = more habituation than DMSO
How it was run: as §1

[5] = system: Danio rerio larvae (5 dpf); assay: difference in combined optomotor response to red, green and blue moving lines vs DMSO (percentage points); higher = stronger optomotor response than DMSO
How it was run: as §1

Compound	difference in excitability [1]	difference in startle response [2]	difference in activity during first hour [3]	difference in habituation to acoustic stimuli [4]	difference [5]
C[C@]12CC[C@H](O)CC1=CC[C@@H]1[C@@H]2CC[C@]2(C)C(=O)CC[C@@H]12 [Dehydroepiandrosterone]	19	-2.18	-15.8	1.51	6.05
CCOC(=O)c1cncn1[C@H](C)c1ccccc1 [Etomidate]	-7.08	15.9	-22.2	-6.98	-19.2
CC(C)N(CCC(C(N)=O)(c1ccccc1)c1ccccn1)C(C)C (stereo not given) [Disopyramide]	5.49	-1.52	13.6	4.14	9.12
C[N+]1(C)CCCC(OC(=O)C(O)(c2ccccc2)c2ccccc2)C1 (stereo not given) [Mepenzolate (bromide)]	0.196	-4.42	2.16	-0.492	-1.25
CN(C)C(=O)Oc1cccc([N+](C)(C)C)c1 [Neostigmine (methyl sulfate)]	-10.3	0.754	11.2	5.23	17
O=c1[nH]c2ccccc2n1C1CCN(CCCC(c2ccc(F)cc2)c2ccc(F)cc2)CC1 [Pimozide]	-5.57	7.75	-5.44	-11	-13.5
NCC(CC(=O)O)c1ccc(Cl)cc1 (racemic) [(±)-Baclofen]	-0.88	5.35	13.9	-0.192	6.84
Cc1cccc([C@H](C)c2c[nH]cn2)c1C [Dexmedetomidine (hydrochloride)]	3.34	6.43	-24.1	-7.14	-16.9
Cn1c(CCCC(=O)O)nc2cc(N(CCCl)CCCl)ccc21 [Bendamustine (hydrochloride)]	1.71	-1.73	2	-3.41	-1.37
Nc1ccncc1 [4-Aminopyridine]	5.12	6.44	9.5	-2.32	10.7
C[C@H](N)[C@H](O)c1ccc(O)c(O)c1 [Levonordefrin]	2.43	-2.28	3.36	-5.57	-0.226
C=C1C[C@@H]2[C@H](CC[C@]3(C)C(=O)CC[C@@H]23)[C@@]2(C)C=CC(=O)C=C12 [Exemestane]	14.1	0.844	-8.29	-0.126	3.59
N.N.[Cl][Pt][Cl] [Cisplatin]	-2.35	-10	-16.8	-5.63	-0.233
CCN(C(C)=O)c1cccc(-c2ccnc3c(C#N)cnn23)c1 [Zaleplon]	-3.98	-8.07	5.81	-1.42	-10.8
CC(=O)O[C@H]1C[C@@H]2CC[C@@H]3[C@H](CC[C@@]4(C)[C@H]3C[C@H]([N+]3(C)CCCCC3)[C@@H]4OC(C)=O)[C@@]2(C)C[C@@H]1[N+]1(C)CCCCC1 [Pancuronium (bromide hydrate)]	15.9	4.02	-3.48	-0.432	5.41
COc1ccc2c(c1)[C@]13CCCC[C@@H]1[C@H](C2)N(C)CC3 [Dextromethorphan (hydrobromide hydrate)]	18.6	1.65	-16	-4.55	-8.83
O=P1(NCCCl)OCCCN1CCCl (stereo not given) [Ifosfamide]	10	-6.24	-5.39	2.26	2.77
O=C1CC[C@@]2(O)[C@H]3Cc4ccc(O)c5c4[C@@]2(CCN3CC2CC2)[C@H]1O5 [Naltrexone (hydrochloride)]	12.7	5.18	13.3	2.13	7.87
CC[C@@H](C(N)=O)N1CCCC1=O [Levetiracetam]	1.51	0.691	2.97	4.14	4.89
C=CCN1C[C@H](C(=O)N(CCCN(C)C)C(=O)NCC)C[C@@H]2c3cccc4[nH]cc(c34)C[C@H]21 [Cabergoline]	13.2	-8.8	-4.41	5.57	-3.78
COc1ccc(C(CN(C)C)C2(O)CCCCC2)cc1 (stereo not given) [Venlafaxine (hydrochloride)]	16.6	-10.3	-21.1	-5.65	-7.48
CC(O)(CS(=O)(=O)c1ccc(F)cc1)C(=O)Nc1ccc(C#N)c(C(F)(F)F)c1 (stereo not given) [Bicalutamide]	-0.599	4.36	0.23	6.4	9.87
Nc1ncnc2c1ncn2CCOCP(=O)(O)O [Adefovir]	-0.414	3.47	19.5	-0.786	6.79
CN1[C@@H]2C[C@@H](OC(=O)[C@H](CO)c3ccccc3)C[C@H]1[C@@H]1O[C@@H]12 [Scopolamine (hydrobromide)]	4.44	2.53	-2.69	-4.87	2.89
C=CCN1CC[C@]23c4c5ccc(O)c4O[C@H]2C(=O)CC[C@@]3(O)[C@H]1C5 [Naloxone (hydrochloride)]	12.1	-4.15	1.81	1.98	9.16
O=C(O)CCCc1ccc(N(CCCl)CCCl)cc1 [Chlorambucil]	12.6	1.74	5.75	-1.6	-10.5

Compound	difference in excitability [1]	difference in startle response [2]	difference in activity during first hour [3]	difference in habituation to acoustic stimuli [4]	difference [5]
O=P1(N(CCCl)CCCl)NCCCO1 (stereo not given) [Cyclophosphamide (hydrate)]	-1.55	-0.479	2.35	-0.439	2.91
N[C@@H]1C[C@H]1c1ccccc1 [Tranylcypromine (hydrochloride)]	-4.31	-7.1	-15.2	-1.86	1.86
C[N@+]1(CC2CC2)CC[C@]23c4c5ccc(O)c4O[C@H]2C(=O)CC[C@@]3(O)[C@H]1C5 [Methylnaltrexone (bromide)]	3.91	-0.955	8.76	7.78	-7.48
CC(C)C[C@H]1C(=O)N2CCC[C@H]2[C@]2(O)O[C@](NC(=O)[C@@H]3C[C@@H]4c5cccc6[nH]cc(c56)C[C@H]4N(C)C3)(C(C)C)C(=O)N12.CC(C)[C@@]1(NC(=O)[C@@H]2C[C@@H]3c4cccc5[nH]cc(c45)C[C@H]3N(C)C2)O[C@@]2(O)[C@@H]3CCCN3C(=O)[C@H](Cc3ccccc3)N2C1=O.CC(C)[C@H]1C(=O)N2CCC[C@H]2[C@]2(O)O[C@](NC(=O)[C@@H]3C[C@@H]4c5cccc6[nH]cc(c56)C[C@H]4N(C)C3)(C(C)C)C(=O)N12.CCC(C)[C@H]1C(=O)N2CCC[C@H]2[C@]2(O)O[C@](NC(=O)[C@@H]3C[C@@H]4c5cccc6[nH]cc(c56)C[C@H]4N(C)C3)(C(C)C)C(=O)N12 [Ergoloid (mesylates)]	8.62	4.7	-1.3	2.76	-3.42
CN(C)C(=O)Oc1ccc[n+](C)c1 [Pyridostigmine (bromide)]	-1.66	-2.73	-1.82	4.7	2.09
CC(N)Cc1ccc(O)cc1 (stereo not given) [4-hydroxy Amphetamine (hydrochloride)]	2.21	-1.49	5.37	0.612	-2.78
N[C@@H](Cc1ccc(N(CCCl)CCCl)cc1)C(=O)O [Melphalan]	10.9	1.5	-4.46	-1.58	7.41
CCN(C)C(=O)Oc1cccc([C@H](C)N(C)C)c1 [Rivastigmine (tartrate)]	0.964	4.99	-2.5	-3.03	5.01
O=[N+]([O-])O[C@H]1CO[C@H]2[C@@H]1OC[C@H]2O[N+](=O)[O-] [Isosorbide Dinitrate]	5.95	10.4	2.6	1.13	5
CC1=C[C@]23C(=O)[C@@H](C=C(CO)[C@@H](O)[C@]2(O)[C@H]1O)[C@H]1[C@@H](C[C@H]3C)C1(C)C [Ingenol]	8.75	2.54	-2.63	4.35	-0.622
C[N+]1(C)[C@@H]2C[C@@H](OC(=O)[C@H](CO)c3ccccc3)C[C@H]1[C@@H]1O[C@@H]12 [Methylscopolamine (bromide)]	-2.02	0.0162	-10	-2.49	0.657
NCC1(CC(=O)O)CCCCC1 [Gabapentin]	-1.43	8.77	13.9	2.43	6.89
COc1cc2c(cc1OC)C1CC(=O)C(CC(C)C)CN1CC2 (stereo not given) [Tetrabenazine]	25.1	3.39	9.5	-2.68	-3.98
CN1C[C@H](C(=O)N[C@]2(C)O[C@@]3(O)[C@@H]4CCCN4C(=O)[C@H](Cc4ccccc4)N3C2=O)C[C@@H]2c3cccc4[nH]cc(c34)C[C@H]21 [Dihydroergotamine (mesylate)]	16.4	11.9	-6.95	-1.86	2.36
O=C(O[C@H]1C[C@H]2CC[C@@H](C1)[N+]21CCCC1)C(O)(c1ccccc1)c1ccccc1 [Trospium (chloride)]	-11.2	-0.27	1.73	-0.832	-4.92
C=CCN1CC[C@]23c4c5ccc(O)c4O[C@H]2[C@@H](OCCOCCOCCOCCOCCOCCOCCOC)CC[C@@]3(O)[C@H]1C5 [Naloxegol (oxalate)]	3.05	1.93	7.65	5.19	-4.82
COc1cc([C@@H]2c3cc4c(cc3[C@H](O)[C@H]3COC(=O)[C@H]23)OCO4)cc(OC)c1OC [Podophyllotoxin]	12.7	-7.15	-1.85	2.01	7.28
O=C(O[C@H]1C[N+]2(CCCOc3ccccc3)CCC1CC2)C(O)(c1cccs1)c1cccs1 [Aclidinium (bromide)]	-0.582	-8.56	-5.04	-1.38	-3.58
CCOC(=O)CC(SP(=S)(OC)OC)C(=O)OCC (stereo not given) [Malathion]	21.4	5.73	-5.37	1.62	14.9
COc1cc2c(c(OC)c1OC)-c1ccc(OC)c(=O)cc1[C@@H](NC(C)=O)CC2 [Colchicine]	-4.48	-0.112	1.93	2.9	4.29
CC(C)C[C@H]1C(=O)N2CCC[C@H]2[C@]2(O)O[C@](NC(=O)[C@@H]3C=C4c5cccc6[nH]c(Br)c(c56)C[C@H]4N(C)C3)(C(C)C)C(=O)N12 [Bromocriptine (mesylate)]	22.1	-1.2	30.9	-9.36	-3.6
ClC1C(Cl)C(Cl)C(Cl)C(Cl)C1Cl (stereo not given) [γ-Lindane]	7.5	11.9	1.64	-7.56	-16.7
CN1[C@@H]2CC[C@H]1C[C@@H](OC(=O)C(CO)c1ccccc1)C2 (stereo not given in full) [Atropine]	-7.7	-5.16	-10.3	-0.323	-1.56
CC(NC(C)(C)C)C(=O)c1cccc(Cl)c1 (stereo not given) [Bupropion (hydrochloride)]	-1.99	-4.01	-3.52	2.84	-2.98
C#CCN(C)[C@H](C)Cc1ccccc1 [R-(-)-Deprenyl (hydrochloride)]	-5.66	-0.482	-5.84	6.14	1.17
